# Measurements as given in PubChem BioAssay (NCI).
# The panel holds about 83,000 compounds, 20% with a hit somewhere; the sample as a whole holds those more often.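 Negative percent growth values reflect cell death: -40 means 40% of the cells present at the start died, and -100 means all died.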 Unmarked numbers belong to inactive results. Calls of active or inactive are those of the source. The calls were made as follows: active = growth percent below 10; inactive = the rest.
# Tested on: T-47D breast
# Assay: NCI-60 one-dose screen, 48 h (100 = growth as untreated, 0 = no growth, -100 = all killed)
# Settings: 10 µM unless noted
row,Compound,growth
1,O=C(CS(=O)c1oc(-c2cccs2)nc1S(=O)(=O)c1ccc(Br)cc1)c1ccccc1 (stereo unspecified),82%
2,Cc1cccc2c(=O)c3c(sc12)c(NCc1ccccc1)nc1ccccc13,48.4%
3,COc1ccc2c(c1)c(-c1nn3cc(-c4cccs4)nc3s1)cn2C,43.6%
4,CCOC(=O)/C(C#N)=C\Nc1ccc2ncnc(Nc3ccc(Cl)cc3Cl)c2c1,58.6%
5,CCCCCCNC(=O)Oc1ccc(/C(=C(\C)c2ccc(Cl)cc2)c2ccc(OCCN3CCCCC3)cc2)cc1,29.1%
6,CCN(CC)S(=O)(=O)c1ccc(NC(=O)CSc2nnc(C)n2-c2ccccc2)cc1,106%
7,CN(C)c1ccc2nc3ccc(=[N+](C)C)c([N+](=O)[O-])c-3sc2c1,10.3%
8,COc1ccc(-c2nn(C(=O)c3cc(OC)c(OC)c(OC)c3)c3cc(N)ccc23)cc1,59.9%
9,O=C(Nc1ccc(I)cc1F)c1cc(I)ccc1O,-0.561% (active)
10,COc1cc2oc(-c3ccc(O)cc3)cc(=O)c2c(O)c1-c1c(OC)cc(O)c2c(=O)cc(-c3ccc(O)cc3)oc12,82.8%
11,CCCCOc1nc2ccc(OC)cc2cc1-c1cc(-c2ccc(Cl)cc2)nc(-c2ccc(Cl)cc2)c1,97.4%
12,COc1ccc(/C=C(/C#N)n2nnc3cccc(F)c32)cc1,9.54% (active)
13,O=C(Cc1ccc(F)c(Cl)c1)Nc1cc(C2(C(F)(F)F)CC2)nn1Cc1ccccc1,64.9%
14,COc1ccc2nc(NCCCNCCO)c3sc4ccc(F)cc4c(=O)c3c2c1,72.2%
15,CN1CCN(c2ccc(-c3cnc4c(-c5csc6ccccc56)cnn4c3)cc2)CC1,-7.17% (active)
16,O=CN1N=C(c2ccc(Nc3ccnc4cc(Cl)ccc34)cc2)CC1c1ccccc1 (stereo unspecified),31.7%
17,Cc1nc2ccccc2c(/C=C/c2ccccc2)c1C(=O)/C=C/c1ccc(C(F)(F)F)cc1,-14.6% (active)
18,Cc1ccc(-c2nc(N3CCN(C(=O)c4ccc(OC(F)(F)F)cc4)CC3)c3ccccc3n2)cc1,61.7%
19,C[C@H]1[C@H]2[C@H]3CC[C@@H]4[C@@]5(C)CC[C@H](O)C(C)(C)[C@@H]5CC[C@@]4(C)[C@]3(C)CC[C@]23CO[C@]1(C)[C@@H](C(=O)/C=C\c1cccnc1)C3,30.2%

row,Compound,growth
1,COC(=O)[C@H](C)NC(=O)NC(=O)NC(=O)CI,44.6%
2,CC(=O)OC[C@H]1OC(Sc2sc(C(=O)c3ccc(C)cc3)c(N)c2-c2nc3ccccc3s2)[C@H](OC(C)=O)[C@@H](OC(C)=O)[C@@H]1OC(C)=O (stereo partly specified),69.7%
3,COc1ccc(-c2nc(NN)c3c(C)nn(-c4ccc(F)cc4)c3n2)cc1,38.6%
4,O=C(Nc1ccc(OS(=O)(=O)c2ccc(F)cc2)cc1)c1ccc(Cl)cc1,78.1%
5,CC1CN(C2CCCCC2)C(=S)N(c2ccccc2)C1=O (stereo unspecified),103%
6,N#Cc1c(-c2ccc(Cl)cc2)nc2c(c(-c3ccccc3)nn2-c2ccccc2)c1-c1ccc(O)cc1,55.4%
7,COc1ccc(/C=N/Nc2cc(=O)[nH]c3ccc(Cl)cc23)cc1,42.4%
8,CC(=O)CC[C@H]1C(=O)N[C@@H](C(C)C)C(=O)N[C@@H](Cc2cc(O)cc(F)c2)C(=O)N2CCC[C@H](N2)C(=O)O[C@H](/C(C)=C/C=C/C(=O)OC(C)(C)C)C/C=C/C=C/[C@H](O)[C@H](C)[C@H]1O,55%
9,O=C1CCC(C(=O)NCCNCCNC(=O)C2CCC(=O)N2)N1 (stereo unspecified),85%
10,Nc1nn(C(=O)Nc2ccc(Cc3ccccc3)cc2)c2ccc(Cl)cc12,41.4%
11,COc1cc(/C=C/c2ccccc2)cc(OC)c1,77.9%
12,CC1Cc2ccccc2N1NC(=O)c1ccc(Cl)c(S(N)(=O)=O)c1 (stereo unspecified),100%
13,CC1(C)C2CC1C1(/C=N\Nc3ccccc3)C(C2)C(C#N)(C#N)C1(C#N)C#N (stereo unspecified),72.6%
14,COc1ccc(NC(=O)n2nc(/C=C\c3ccc(O)c(OC)c3)cc2/C=C\c2ccc(O)c(OC)c2)cc1,34.8%
15,CN1CCN(c2ccc(-c3ccc4ncc(C#N)c(Nc5ccc(F)c(Cl)c5)c4c3)cn2)CC1,60.8%
16,O=c1[nH]c2c(ccc3cnccc32)c2c1CCC2,-7.41% (active)
17,COc1nc2ccccc2cc1-c1nc2c(cnn2-c2ccc(Br)cc2)c(=O)[nH]1,24.2%
18,Cn1cc(C(=O)c2nc(-c3cn(C)c4ccc(F)cc34)no2)c2cc(F)ccc21,91.2%
19,Cc1cccc(OCC(O)CN2CCN(c3ccc(Cl)cc3)CC2)c1 (stereo unspecified),107%

# Tested on: BT-549 breast
# Assay: as above
# Settings: 10 µM unless noted
row,Compound,growth
1,O=C(CS(=O)c1oc(-c2cccs2)nc1S(=O)(=O)c1ccc(Br)cc1)c1ccccc1 (stereo unspecified),97%
2,Cc1cccc2c(=O)c3c(sc12)c(NCc1ccccc1)nc1ccccc13,101%
3,COc1ccc2c(c1)c(-c1nn3cc(-c4cccs4)nc3s1)cn2C,101%
4,CCOC(=O)/C(C#N)=C\Nc1ccc2ncnc(Nc3ccc(Cl)cc3Cl)c2c1,89.6%
5,CCCCCCNC(=O)Oc1ccc(/C(=C(\C)c2ccc(Cl)cc2)c2ccc(OCCN3CCCCC3)cc2)cc1,64.4%
6,CCN(CC)S(=O)(=O)c1ccc(NC(=O)CSc2nnc(C)n2-c2ccccc2)cc1,117%
7,CN(C)c1ccc2nc3ccc(=[N+](C)C)c([N+](=O)[O-])c-3sc2c1,40.5%
8,COc1ccc(-c2nn(C(=O)c3cc(OC)c(OC)c(OC)c3)c3cc(N)ccc23)cc1,21.5%
9,O=C(Nc1ccc(I)cc1F)c1cc(I)ccc1O,-9.42% (active)
10,COc1cc2oc(-c3ccc(O)cc3)cc(=O)c2c(O)c1-c1c(OC)cc(O)c2c(=O)cc(-c3ccc(O)cc3)oc12,46.7%
11,CCCCOc1nc2ccc(OC)cc2cc1-c1cc(-c2ccc(Cl)cc2)nc(-c2ccc(Cl)cc2)c1,105%
12,COc1ccc(/C=C(/C#N)n2nnc3cccc(F)c32)cc1,20.3%
13,O=C(Cc1ccc(F)c(Cl)c1)Nc1cc(C2(C(F)(F)F)CC2)nn1Cc1ccccc1,77.7%
14,COc1ccc2nc(NCCCNCCO)c3sc4ccc(F)cc4c(=O)c3c2c1,91.6%
15,CN1CCN(c2ccc(-c3cnc4c(-c5csc6ccccc56)cnn4c3)cc2)CC1,-39.3% (active)
16,O=CN1N=C(c2ccc(Nc3ccnc4cc(Cl)ccc34)cc2)CC1c1ccccc1 (stereo unspecified),39.1%
17,Cc1nc2ccccc2c(/C=C/c2ccccc2)c1C(=O)/C=C/c1ccc(C(F)(F)F)cc1,-25.6% (active)
18,Cc1ccc(-c2nc(N3CCN(C(=O)c4ccc(OC(F)(F)F)cc4)CC3)c3ccccc3n2)cc1,91.9%
19,C[C@H]1[C@H]2[C@H]3CC[C@@H]4[C@@]5(C)CC[C@H](O)C(C)(C)[C@@H]5CC[C@@]4(C)[C@]3(C)CC[C@]23CO[C@]1(C)[C@@H](C(=O)/C=C\c1cccnc1)C3,57.2%

row,Compound,growth
1,COC(=O)[C@H](C)NC(=O)NC(=O)NC(=O)CI,84.3%
2,CC(=O)OC[C@H]1OC(Sc2sc(C(=O)c3ccc(C)cc3)c(N)c2-c2nc3ccccc3s2)[C@H](OC(C)=O)[C@@H](OC(C)=O)[C@@H]1OC(C)=O (stereo partly specified),83.4%
3,COc1ccc(-c2nc(NN)c3c(C)nn(-c4ccc(F)cc4)c3n2)cc1,46.8%
4,O=C(Nc1ccc(OS(=O)(=O)c2ccc(F)cc2)cc1)c1ccc(Cl)cc1,97.4%
5,CC1CN(C2CCCCC2)C(=S)N(c2ccccc2)C1=O (stereo unspecified),108%
6,N#Cc1c(-c2ccc(Cl)cc2)nc2c(c(-c3ccccc3)nn2-c2ccccc2)c1-c1ccc(O)cc1,62.3%
7,COc1ccc(/C=N/Nc2cc(=O)[nH]c3ccc(Cl)cc23)cc1,32.1%
8,CC(=O)CC[C@H]1C(=O)N[C@@H](C(C)C)C(=O)N[C@@H](Cc2cc(O)cc(F)c2)C(=O)N2CCC[C@H](N2)C(=O)O[C@H](/C(C)=C/C=C/C(=O)OC(C)(C)C)C/C=C/C=C/[C@H](O)[C@H](C)[C@H]1O,39.6%
9,O=C1CCC(C(=O)NCCNCCNC(=O)C2CCC(=O)N2)N1 (stereo unspecified),81.3%
10,Nc1nn(C(=O)Nc2ccc(Cc3ccccc3)cc2)c2ccc(Cl)cc12,55.9%
11,COc1cc(/C=C/c2ccccc2)cc(OC)c1,101%
12,CC1Cc2ccccc2N1NC(=O)c1ccc(Cl)c(S(N)(=O)=O)c1 (stereo unspecified),92.1%
13,CC1(C)C2CC1C1(/C=N\Nc3ccccc3)C(C2)C(C#N)(C#N)C1(C#N)C#N (stereo unspecified),107%
14,COc1ccc(NC(=O)n2nc(/C=C\c3ccc(O)c(OC)c3)cc2/C=C\c2ccc(O)c(OC)c2)cc1,31.4%
15,CN1CCN(c2ccc(-c3ccc4ncc(C#N)c(Nc5ccc(F)c(Cl)c5)c4c3)cn2)CC1,60.3%
16,O=c1[nH]c2c(ccc3cnccc32)c2c1CCC2,-51.7% (active)
17,COc1nc2ccccc2cc1-c1nc2c(cnn2-c2ccc(Br)cc2)c(=O)[nH]1,50%
18,Cn1cc(C(=O)c2nc(-c3cn(C)c4ccc(F)cc34)no2)c2cc(F)ccc21,106%
19,Cc1cccc(OCC(O)CN2CCN(c3ccc(Cl)cc3)CC2)c1 (stereo unspecified),99.6%
